Experimental data taken from PubChem BioAssay AID493240 (Broad Institute, 2011).
The campaign covered roughly 1,300 compounds. About 270 (21%) were called active. How the calls were made is not given here. Only a sample is shown. Entries that show only a call come without a potency. Potency and affinity values are given separately.

Assay: cytotoxicity in parental SK-MEL-5 melanoma cells – cell-based, CellTiter-Glo, cherry-picked, set 3, orthogonal assay for MITF inhibitor project, dose response (AID 493240)
Details: SK-MEL-5 viability, ATP luminescence (CellTiter-Glo), 24 h; series mostly up to 35 µM

Row | SMILES | outcome
1 | O=C(N/N=C/c1cc(Cl)ccc1O)c1ccncc1 | inactive
2 | O=C(COC(=O)c1ccc[nH]c1=O)Nc1ccc(N2CCCCC2)cc1 | inactive
3 | CN=c1scc(-c2ccccc2F)n1/N=C/c1ccc[nH]1 | inactive
4 | Cc1ccc(COc2ccc(C)nc2[N+](=O)[O-])cc1 | inactive
5 | O=C(Cn1ncc(Cl)c(Cl)c1=O)Nc1ccc2c(c1)OCO2 | inactive
6 | O=[N+]([O-])c1cccc(/C=N/Nc2ncc(Br)cn2)c1 | inactive
7 | O=C(c1ccc(S(=O)(=O)Cc2ccccc2Cl)c([N+](=O)[O-])c1)N1CCN(c2ccccn2)CC1 | inactive
8 | CC(C)C(=O)NC(c1ccco1)c1ccc2cccnc2c1O (centres undefined) | inactive
9 | COc1cc(SC)ccc1C(=O)Nc1ncc(C)s1 | inactive
10 | COc1cc(SC)ccc1C(=O)Nc1ccc(Br)cn1 | inactive
11 | COc1cc2c(cc1O)C(SC)=NC(C)(C)C2 | inactive
12 | O=[N+]([O-])c1ccccc1OCCCOc1cccc2cccnc12 | inactive
13 | O=[N+]([O-])c1cc(CN2CCN(c3ccccc3)CC2)c(O)c2ncccc12 | inactive
14 | CC(=O)Nc1ccc2c(c1)ncn2-c1ccccc1 | inactive
15 | CSCCNC(=O)c1ccc2nc(Cc3ccccc3F)oc2c1 | inactive
16 | N#C/C(=C\c1ccc(OCc2ccc(C(=O)O)cc2)cc1)C(=O)N1CCOCC1 | inactive
17 | Cc1ccc(-c2cc3onc(-c4ccccc4)c3c(=O)n2C)cc1 | inactive
18 | CN(Cc1ccccc1)C1=CC(=[N+]2CCCC2)CC(C)(C)C1 | inactive
19 | N/C(=N\OC(=O)c1cccc(F)c1)c1cccc([N+](=O)[O-])c1 | inactive
20 | COc1ccc(C(=O)NCC(=O)c2ccccc2)cc1 | inactive
21 | O=C(N/N=C/C=C/c1ccccc1)c1ccccn1 | inactive
22 | COc1cc2c(cc1OC)C(SC)=NC1(CCCC1)C2 | inactive
23 | O=C(c1ccccc1)c1cc(Cl)ccc1N1C(=O)C=CC1=O | inactive
24 | COc1ccc(/C=N/Nc2cc(C)nc(-n3nc(C)cc3C)n2)c(OC)c1 | inactive
25 | CC(=O)Oc1c(C(=O)c2nnc(C)o2)c(=O)n(Cc2ccccc2)c2ccccc12 | inactive

Row | SMILES | outcome
26 | Cc1ccc2nc(NC(=O)CCCC(=O)O)sc2c1 | inactive
27 | CN(C)CCCN(C(=O)c1ccc(Cl)s1)c1nc2cc3c(cc2s1)OCO3 | inactive
28 | Cc1c(C#N)c(NC(=O)CCl)n(Cc2ccc(F)cc2)c1C | inactive
29 | COc1ccccc1OCC(=O)N/N=C/C=C/c1ccc([N+](=O)[O-])o1 | inactive
30 | CCOc1ccccc1NC(=O)C(=O)N/N=C/c1cc(Br)ccc1O | inactive
31 | CC(C)(C)C(=O)Nc1cc2nn(-c3ccccc3)nc2cc1Cl | inactive
32 | CCOc1ccc2nc(NC3=NC(c4ccc(OC)cc4)CC(=O)N3)nc(C)c2c1 (centres undefined) | inactive
33 | Cc1ccc(C(=O)c2cccc(N)c2)cc1C | inactive
34 | Cc1nc2ccccn2c1C(=O)N/N=C/c1ccc([N+](=O)[O-])o1 | inactive
35 | CC1=NC(=O)C(N=Nc2cccc(C(=O)O)c2)N1c1ccccc1 (centres undefined) | inactive
36 | CC(Oc1ccc(F)cc1)C(=O)Nc1nc(-c2ccccn2)cs1 (centres undefined) | inactive
37 | O=C(CCNc1ccccc1)c1ccc2c(c1)OCO2 | inactive
38 | C=CCN1C(=O)S/C(=C\c2ccc(N3CCOCC3)cc2C)C1=O | inactive
39 | Cc1ccc(C)c(C(=O)Cn2ncc(Cl)c(Cl)c2=O)c1 | inactive
40 | Cc1ccc(SCCC(=O)N2CCC(C)CC2)cc1 | inactive
41 | CS(=O)(=O)N1CCN(c2nc3ccc(Cl)cc3s2)CC1 | inactive
42 | O=C(Nc1ccc(F)cc1F)c1cc2ccccc2oc1=O | inactive
43 | COc1ccc(CCC(=O)N2CCc3ccccc32)cc1 | inactive
44 | CCOc1ccc(N(CC(=O)Nc2ccc(OC)cc2)S(C)(=O)=O)cc1 | inactive
45 | COc1ccc(C(=O)Nc2ccc3c(c2)OCCO3)cc1Br | inactive
46 | Cn1c(/C=C/c2ccc(Cl)cc2)nc2ccccc2c1=O | inactive
47 | COc1cccc(-c2csc3ncnc(Sc4nnnn4C)c23)c1 | inactive
48 | Cn1c(/C(C#N)=C/c2ccc(-c3ccc(S(N)(=O)=O)cc3)o2)nc2ccccc21 | inactive
49 | CC1CCCCC1NC(=O)/C(C#N)=C/c1ccccc1F (centres undefined) | inactive
50 | O=C1c2cc([N+](=O)[O-])cc3cc([N+](=O)[O-])cc(c23)C(=O)N1c1ccccn1 | inactive

Row | SMILES | outcome
51 | N#C/C(=C\c1cccs1)C(=O)NCC1CCCO1 (centres undefined) | inactive
52 | N/C(=N\OC(=O)c1ccc([N+](=O)[O-])cc1)c1ccc(Br)cc1 | inactive
53 | CC(C)N=c1c([N+](=O)[O-])nn(C)n1O | inactive
54 | CCN1CCc2c(sc(NC(=O)c3ccc(S(=O)(=O)N4CCCC4)cc3)c2C(=O)NC)C1 | inactive
55 | COc1cccc(NC(=O)c2cc3ccccc3cc2OC)c1 | inactive
56 | O=C(N/N=C/C(Cl)=C\c1ccccc1)c1cccs1 | inactive
57 | CCOc1ccc(-c2ccc(SC)nn2)cc1 | inactive
58 | O=C(Nc1ccc(Cl)cc1)OCc1ccccn1 | inactive
59 | CC1CCN(c2nc3ccc(C(=O)O)cc3s2)CC1 | inactive
60 | O=C(O)c1ccc(Nc2nc3c(s2)CCCC3)cc1 | inactive
61 | Cc1c(C=O)c2cc(OCc3ccccc3)ccc2n1C | inactive
62 | Cn1c(=O)c([N+](=O)[O-])c(-n2ccnc2)c2ccccc21 | inactive
63 | NCCCNc1nc(N)c([N+](=O)[O-])c(NC2CCCCC2)n1 | inactive
64 | O=C(NC(=S)Nc1ccccn1)c1cccc([N+](=O)[O-])c1 | inactive
65 | N/C(=N\OC(=O)c1ccccc1Cl)c1cccc([N+](=O)[O-])c1 | inactive
66 | Cc1ccc2c(COC(=O)c3n[nH]c4ccccc34)cc(=O)oc2c1 | inactive
67 | CC(C)(C)c1ccc(-c2noc(CCC(=O)NCc3ccco3)n2)cc1 | inactive
68 | Cc1cc(-n2c(SCC(=O)NCCC3=CCCCC3)nc3n[nH]c(C)c3c2=N)ccc1Cl | inactive
69 | CC(/C=N/NC(=O)c1cc(-c2ccncc2)nc2ccccc12)=C\c1ccco1 | inactive
70 | COc1ccc(C)c2sc(N(CCN(C)C)C(=O)/C=C/c3cccs3)nc12 | inactive
71 | Cc1cccc2sc(N(CCCN(C)C)C(=O)c3nc4ccccc4s3)nc12 | inactive
72 | Cn1nc([N+](=O)[O-])nc1S(C)(=O)=O | inactive
73 | COc1cccc(-c2nnc3n2N=C(C(C)(C)C)CS3)c1 | inactive
74 | COC(=O)[C@@H]1C[C@]2(OC(=O)c3ccccc3)C=CC(=O)C[C@@H]2N1C(=O)OCc1ccccc1 | inactive
